PubChem BioAssay (Tox21)
Inconclusive results are not listed. Active and inactive are the calls of the source. Unless noted, calls come from the whole dose curve; as a rule, active = well fitted curve in the direction sought with a large enough effect in the repeat runs; inconclusive = weak or mixed curves; inactive = no such curve, though single readings can be large; an effect the other way counts as inactive or inconclusive.

How the values were obtained:
[1] = qHTS assay to identify small molecule agonists of the peroxisome proliferator-activated receptor delta (PPARd) signaling pathway - cell viability counter screen (AID 743211); note: nearly all actives have a fitted effect of over 55% in size; note: potency is the fitted concentration of half-maximal effect
Summary of the method: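 PPARd-bla HEK293H cells (3000/well) were pre-incubated 5 h at 37 C, then exposed to compound for 17 h at 37 C. After 2 h with LiveBLAzer substrate, CellTiter-Glo was added to the same wells; luminescence read after 30 min at room temperature.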

[2] = qHTS assay to identify small molecule antagonists of the peroxisome proliferator-activated receptor delta (PPARd) signaling pathway - cell viability counter screen (AID 743213); note: nearly all actives have a fitted effect of over 50% in size
Summary of the method: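 Luminescence from CellTiter-Glo, added after the bla read and incubated 30 min at room temperature, gives viability of HEK293H PPARd-bla cells exposed to compounds for 17 h at 37 C with 300 nM L165041.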

[3] = qHTS assay to identify small molecule agonists of the farnesoid-X-receptor (FXR) signaling pathway - cell viability counter screen (AID 743218); note: nearly all actives have a fitted effect of over 45% in size
Summary of the method: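 HEK 293T FXR-bla cells; 5 h pre-incubation, 16 h compound exposure at 37 C; LiveBLAzer substrate 2 h RT, then CellTiter-Glo 30 min RT, luminescence.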

[4] = qHTS assay to identify small molecule antagonists of the farnesoid-X-receptor (FXR) signaling pathway - cell viability counter screen (AID 743221; active = well fitted cell-killing curve with a large enough effect in the repeat runs, not every such curve was filed as active; note: nearly all actives have a fitted effect of over 50% in size)
Summary of the method: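 GeneBLAzer FXR-UAS-bla HEK 293T cells, compound plus chenodeoxycholic acid (50 uM final), 16 h at 37 C. CellTiter-Glo added to the same wells after the beta-lactamase read; luminescence read after 30 min at room temperature as viability.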

[5] = qHTS assay to identify small molecule agonists of the vitamin D receptor (VDR) signaling pathway - cell viability counter screen (AID 743224); note: series mostly up to about 63 µM; nearly all actives have a fitted effect of over 50% in size
Summary of the method: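 Luminescence from CellTiter-Glo, read after 30 min at room temperature, reports viability of VDR-bla cells treated with compounds for 16 h at 37C in the wells used for the beta-lactamase FRET read.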

[6] = qHTS assay to identify small molecule antagonists of the vitamin D receptor (VDR) signaling pathway - cell viability counter screen (AID 743225); note: nearly all actives have a fitted effect of over 50% in size
Summary of the method: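 VDR-UAS-bla HEK 293T cells were plated and incubated 4 h at 37C, then dosed with compound plus 3 nM (final) 1-alpha,25-dihydroxyvitamin D3 for 16 h. After the 2 h beta-lactamase read, viability in the same wells was read as CellTiter-Glo luminescence after 30 min at room temperature.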

[7] = qHTS assay to identify small molecule agonists of the NFkB signaling pathway (AID 1159509; active = well fitted curve in the direction sought with a large enough effect in the signal ratio in the repeat runs, not every such curve was filed as active; the % refers to the signal ratio; note: series mostly up to about 61 µM)
Summary of the method: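 After overnight attachment, reporter cells received test compounds, DMSO or positive controls and were incubated 5 hr at 37 C. FRET substrate was then added for 1.5 hr at room temperature before dual-emission fluorescence reading.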

[8] = qHTS assay to identify small molecule agonists of the NFkB signaling pathway - cell viability counter screen (AID 1159515; calls by dose curve; note: series mostly up to about 61 µM; nearly all actives have a fitted effect of over 55% in size)
Summary of the method: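 Luminescence from CellTiter-Glo (30 min, room temperature) gives viability, measured in the same wells as the beta-lactamase reporter read. Cells were NFkB-bla ME-180, 2,000 per well, treated 5 hr with compounds.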

[9] = qHTS assay to identify small molecule agonists of the endoplasmic reticulum stress response signaling pathway - cell viability counter screen (AID 1159517; calls by dose curve)
Summary of the method: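 Counter-screen wells were identical to the reporter wells. Cells were plated at 1,500 per well and dosed for 5 hr, then read for luminescence 30 min after CellTiter-Glo addition.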

[10] = qHTS assay to identify small molecule antagonists of the retinoid-related orphan receptor gamma (ROR-gamma) signaling pathway - cell viability counter screen (AID 1159520); note: nearly all actives have a fitted effect of over 50% in size
Summary of the method: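 Tet-on ROR gamma CHO cells were given compounds for 2 hr, then doxycycline hyclate at 1 uM final, and incubated 16 hr at 37 C. Viability was measured as ATP content by CellTiter-Glo luminescence.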

[11] = target: Nuclear receptor ROR-gamma (Homo sapiens) (UniProt P51449); test: qHTS assay to identify small molecule antagonists of the retinoid-related orphan receptor gamma (ROR-gamma) signaling pathway (AID 1159521; note: nearly all actives have a fitted effect of over 50% in size; note: potency is the fitted concentration of half-maximal effect)
Summary of the method: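 Tet-on ROR-gamma CHO cells with ROR response element-luciferase reporter; compounds added 2 hr before 1 uM doxycycline induction, then 16 hr at 37 C. Antagonism scored as decreased ONE-Glo luminescence.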

[12] = qHTS assay to identify small molecule agonists of the AP-1 signaling pathway - cell viability counter screen (AID 1159525; calls by dose curve; note: nearly all actives have a fitted effect of over 55% in size)
Summary of the method: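 AP-1-bla ME-180 cells in Opti-MEM with 0.5% dialyzed FBS, compound exposure 5 h at 37 C in 15-point titration. Viability read in the same wells as ATP content by CellTiter-Glo luminescence, normalised to tetra-n-octylammonium bromide and DMSO controls.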

[13] = qHTS assay to identify small molecule agonists of the AP-1 signaling pathway (AID 1159526; calls by dose curve)
[14] = target: Peroxisome proliferator-activated receptor delta (Homo sapiens) (UniProt Q03181); test: qHTS assay to identify small molecule antagonists of the peroxisome proliferator-activated receptor delta (PPARd) signaling pathway (AID 743215; active = well fitted inhibition curve with a large enough effect in the signal ratio in the repeat runs, not every such curve was filed as active; the % refers to the signal ratio;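 note: cells stimulated with agonist L165041 at 300 nM final during compound exposure; series mostly up to about 62 µM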)
Summary of the method: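 Read-out is beta-lactamase FRET fluorescence, measured 2 h after substrate addition at room temperature. Beforehand, UAS-bla HEK293H cells carrying the PPARd reporter were exposed to compounds with L165041 at 300 nM final for 17 h at 37 C.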

[15] = target: Bile acid receptor (Homo sapiens) (UniProt Q96RI1); test: qHTS assay to identify small molecule agonists of the farnesoid-X-receptor (FXR) signaling pathway (AID 743220; active = well fitted activation curve with a large enough effect in the signal ratio in the repeat runs, not every such curve was filed as active; the % refers to the signal ratio)
Summary of the method: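 Beta-lactamase reporter under UAS control in GeneBLAzer FXR HEK 293T cells (5000/well) measured with LiveBLAzer FRET substrate after 2 h at room temperature. Compound exposure lasted 16 h at 37C.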

[16] = target: Peroxisome proliferator-activated receptor delta (Homo sapiens) (UniProt Q03181); test: qHTS assay to identify small molecule agonists of the peroxisome proliferator-activated receptor delta (PPARd) signaling pathway (AID 743212; calls by dose curve)
Summary of the method: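 Quantitative high-throughput agonist screen in a HEK293H beta-lactamase reporter line under UAS control. Compounds in DMSO, at 37 C. Fluorescence read after 2 h with FRET substrate at room temperature.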

[17] = target: Vitamin D3 receptor (Homo sapiens) (UniProt P11473); test: qHTS assay to identify small molecule agonists of the vitamin D receptor (VDR) signaling pathway (AID 743222; calls by dose curve)
Summary of the method: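 VDR-bla cells, 2,000/well; 4 h preincubation 37C; cpd (DMSO) 16 h; LiveBLAzer B/G substrate 2 h RT; fluorescence intensity read.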

[18] = target: Vitamin D3 receptor (Homo sapiens) (UniProt P11473); test: qHTS assay to identify small molecule antagonists of the vitamin D receptor (VDR) signaling pathway (AID 743223; active = well fitted inhibition curve with a large enough effect in the signal ratio in the repeat runs, not every such curve was filed as active; the % refers to the signal ratio)
Summary of the method: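 VDR-bla cells were treated with compound plus 3 nM final 1alpha,25-dihydroxyvitamin D3 for 16 h at 37C. Beta-lactamase reporter read by B/G FRET substrate fluorescence after 2 h at room temperature. qHTS format.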

Measured: Potency

Peroxisome proliferator-activated receptor delta (Homo sapiens), sequence (Q03181 whole entry, looked up): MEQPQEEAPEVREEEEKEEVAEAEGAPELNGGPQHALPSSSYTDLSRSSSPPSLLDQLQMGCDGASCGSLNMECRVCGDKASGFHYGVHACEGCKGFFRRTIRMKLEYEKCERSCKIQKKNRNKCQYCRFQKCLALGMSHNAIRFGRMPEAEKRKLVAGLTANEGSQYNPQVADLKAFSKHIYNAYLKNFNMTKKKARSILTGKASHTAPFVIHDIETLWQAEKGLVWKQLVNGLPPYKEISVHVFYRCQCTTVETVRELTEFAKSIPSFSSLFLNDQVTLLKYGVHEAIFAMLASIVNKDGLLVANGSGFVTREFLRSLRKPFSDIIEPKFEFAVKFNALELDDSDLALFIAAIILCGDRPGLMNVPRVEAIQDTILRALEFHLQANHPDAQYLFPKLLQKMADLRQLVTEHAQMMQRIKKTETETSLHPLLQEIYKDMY
Vitamin D3 receptor (Homo sapiens), sequence (P11473 whole entry, looked up): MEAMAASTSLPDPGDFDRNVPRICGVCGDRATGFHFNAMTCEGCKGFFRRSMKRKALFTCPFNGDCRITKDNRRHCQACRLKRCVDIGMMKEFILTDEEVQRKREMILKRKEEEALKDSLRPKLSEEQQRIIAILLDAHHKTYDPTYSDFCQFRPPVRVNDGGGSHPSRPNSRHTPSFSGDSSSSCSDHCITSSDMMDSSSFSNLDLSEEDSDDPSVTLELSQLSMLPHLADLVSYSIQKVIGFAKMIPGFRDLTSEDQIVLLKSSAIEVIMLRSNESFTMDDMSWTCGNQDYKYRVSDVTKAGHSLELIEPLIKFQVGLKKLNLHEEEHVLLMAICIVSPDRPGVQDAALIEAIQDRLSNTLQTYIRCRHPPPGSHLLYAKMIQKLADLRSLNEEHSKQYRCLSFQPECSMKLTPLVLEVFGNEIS
Bile acid receptor (Homo sapiens), sequence (Q96RI1 whole entry, looked up): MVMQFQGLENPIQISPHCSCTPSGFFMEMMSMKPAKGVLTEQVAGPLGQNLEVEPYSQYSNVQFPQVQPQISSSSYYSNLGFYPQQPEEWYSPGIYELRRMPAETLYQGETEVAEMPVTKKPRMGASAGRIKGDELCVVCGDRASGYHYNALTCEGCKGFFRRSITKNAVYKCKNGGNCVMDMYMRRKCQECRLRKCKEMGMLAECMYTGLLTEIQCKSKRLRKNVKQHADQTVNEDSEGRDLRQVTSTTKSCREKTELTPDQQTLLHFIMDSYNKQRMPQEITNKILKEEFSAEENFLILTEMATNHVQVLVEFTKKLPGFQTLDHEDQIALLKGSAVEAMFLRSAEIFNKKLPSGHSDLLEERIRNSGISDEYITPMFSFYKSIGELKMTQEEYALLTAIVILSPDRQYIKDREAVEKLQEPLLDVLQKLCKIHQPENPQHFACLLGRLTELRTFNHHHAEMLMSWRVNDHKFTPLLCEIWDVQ

C=COC(C)=O
not listed: [14] | [15] | [16] | [17] | [18]
inactive: all other assays above

O=C1NCN(c2ccccc2)C12CCN(CCCOc1ccc(F)cc1)CC2
active: [11] 23.7 µM
not listed: [1] | [3] | [5] | [13] | [16] | [17] | [18]
inactive: all other assays above

CCCN(CCC)c1c([N+](=O)[O-])cc(S(C)(=O)=O)cc1[N+](=O)[O-]
not listed: [11] | [15] | [16] | [17] | [18]
inactive: all other assays above

c1ccc(CN2CCNCC2)cc1
not listed: [4] | [11] | [15]
inactive: all other assays above

CCOC(=O)[C@]1(c2ccccc2)Oc2ccccc2[C@@H]1N
inactive: [3] | [17] | [7] | [8] | [9] | [10] | [11] | [12]
active: [1] 54.9 µM

OC(c1ccc(Cl)cc1)(c1ccc(Cl)cc1)c1cccnc1
active: [11] 54.5 µM
not listed: [1] | [5] | [6] | [13] | [18]
inactive: all other assays above
